# Experimental data: PubChem BioAssay (NCATS)
# Inconclusive results are not listed. Calls of active or inactive are those of the source. Calls come from the whole dose curve; as a rule, active = well fitted curve in the direction sought with a large enough effect; inconclusive = small, poorly fitted or top-dose-only effect, or another doubt; inactive = no such curve, though single readings can be large; an effect the other way counts as inactive or inconclusive.
# Experiment: qHTS of pediatric cancer cell lines to identify multiple opportunities for drug repurposing: Confirmatory screen for BT-12 cells (AID 1347112); note: nearly all actives have a fitted effect of over 55% in size
# Settings: BT-12 rhabdoid tumor cells, viability; series mostly up to 45.9 µM
# Text: Drug repurposing or repositioning has been offered as a strategy for drug development in oncology programs. This approach has special potential for childhood cancers and other rare or orphan diseases, where the expected return on new drug development has been a disincentive to pharmaceuticals.
# In this project we exploit the poly-pharmacology of drugs to discover new indications via phenotypic screening of a panel of 19 well-characterized cell lines derived from solid tumors seen in children and adolescents. The goal is to identify approved drugs with previously unrecognized anticancer properties that has the potential to reveal new mechanisms and biological processes involved in carcinogenesis or drug resistance. We employed a titration-based paradigm (quantitative high-throughput screening or qHTS), where all compounds were tested at multiple concentrations for their effect on cell viability. Concentration-response curves (CRCs) were derived directly from the primary screen, and both potency and efficacy values were used to identify compounds with robust bioactivity profiles. We screened the NIH Chemical Genomics Center (NCGC) Pharmaceutical Collection (NPC) and Mechanism Interrogation Plate (MIPE) small molecule collections of approved and investigational compounds against these cell lines; and measured metabolically active cells after 48 hours of compound treatment as a proxy for cell viability.
# Assay Submitter: Nathalia J. Martinez, National Center for Advancing Translational Sciences, National Institutes of Health, Rockville, MD, USA; email: natalia.martinez@nih.gov
# [1] Shen, M et al. Quantitative high-throughput phenotypic screening of pediatric cancer cell lines identifies multiple opportunities for drug repurposing. Oncotarget 2017 Dec 19;9(4):4758-4772. PMID 29435139. […]
# Cells were assayed in growth media at a density of 500-1,000 cells/well. […] After a 15 min incubation at room temperature, samples were analyzed for luminescence intensity using a ViewLux High-throughput CCD imager equipped with clear filters.
row,Compound,outcome
1,O=C(Cn1ccnc1[N+](=O)[O-])NCc1ccccc1,inactive
2,COc1cc(C(=O)NCCCCCC(=O)O)cc(OC)c1OC,inactive
3,CC(=O)[C@@]1(O)CC[C@H]2[C@@H]3C[C@H](C)C4=CC(=O)C=C[C@]4(C)[C@@]3(F)[C@@H](O)C[C@@]21C,inactive

# Experiment: qHTS of pediatric cancer cell lines to identify multiple opportunities for drug repurposing: Confirmatory screen for DAOY cells (AID 1347114); note: nearly all actives have a fitted effect of over 65% in size
# Settings: DAOY medulloblastoma cells viability, cytotoxicity qHTS; series mostly up to 45.9 µM
# In short: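 Viability measured as metabolically active cells via CellTiter-Glo luminescence following 48 hours of compound exposure, 11-point dilutions in confirmatory testing. 500-1,000 cells/well plated 5 hours before dosing; controls were DMSO and 2.3 µM bortezomib.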
row,Compound,outcome
1,O=C(Cn1ccnc1[N+](=O)[O-])NCc1ccccc1,inactive
2,COc1cc(C(=O)NCCCCCC(=O)O)cc(OC)c1OC,inactive
3,CC(=O)[C@@]1(O)CC[C@H]2[C@@H]3C[C@H](C)C4=CC(=O)C=C[C@]4(C)[C@@]3(F)[C@@H](O)C[C@@]21C,inactive

# Experiment: qHTS of pediatric cancer cell lines to identify multiple opportunities for drug repurposing: Confirmatory screen for NB-EBc1 cells (AID 1347115);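 note: cells exposed to compound for 48 h before the viability read; nearly all actives have a fitted effect of over 45% in size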
# Settings: NB-EBc1 neuroblastoma cells, viability (cytotoxicity); series mostly up to 45.9 µM
# In short: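 Viability after 48 h compound treatment at 37C, 500-1,000 cells/well, read as ATP luminescence with CellTiter-Glo. Primary screens used 11-point (MIPE, 0.78 nM-46 µM) or 8-point (NPC, 0.59 nM-46 µM) final concentrations; follow-up screens used 11-point dilutions.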
row,Compound,outcome
1,O=C(Cn1ccnc1[N+](=O)[O-])NCc1ccccc1,inactive
2,COc1cc(C(=O)NCCCCCC(=O)O)cc(OC)c1OC,inactive
3,CC(=O)[C@@]1(O)CC[C@H]2[C@@H]3C[C@H](C)C4=CC(=O)C=C[C@]4(C)[C@@]3(F)[C@@H](O)C[C@@]21C,inactive
